We go through 96 compounds from PubChem BioAssay AID1566 (Sanford-Burnham Center for Chemical Genomics, 2009).

Values joined by “and” are separate entries in the source; they are usually repeats but may differ in a detail not shown here. Equal values may be shown once. About 1,800 (0.62%) of roughly 290,000 compounds were called active. This is one part of a sample in which actives are shown more often than they occur. Values without a mark were called inactive. Rule as the data show it: active = inhibition above about 50%; inactive = the rest.

The nature of this test: NOD2 signaling inhibitors, cell-based, luminescence, uHTS, HEK293 (AID 1566). The following applies: HEK293 NOD2/NF-kB luciferase reporter, at 4 µM, stronger effect = higher value. A general note: Reporter assays use an easily measured gene product as a stand-in for the process of interest.
One may read the inhibition as the relative decrease from the control value, in per cent. As for `CC(C)OC(=O)Nc1ccc(Oc2c(F)c(F)c(F)c(F)c2F)cc1`, the inhibition was -5.3%. Consider `CCOC(=O)c1c(NC(=O)CSc2nc3ccccc3c(=O)n2-c2ccc(F)cc2)sc(C(C)=O)c1C`, for which the inhibition was -19.4%. For `CCCC(=O)N(CCN1CCOCC1)c1nc2c(OCC)cccc2s1` the value was 5.2%; for `CC(C)CCOc1cccc(OCC(=O)Nc2ccncc2)c1`, 60% (active); for `O=C(OCCN=C1NS(=O)(=O)c2ccccc21)c1ccncc1`, -0.9%. As for `Cc1ccc(C(=O)N/C(=C\c2ccc(-c3ccccc3[N+](=O)[O-])o2)C(=O)NCCCN2CCOCC2)cc1`, the inhibition was 38.2%. As to `COc1cc(/C=C2\COC/C(=C\c3ccc(O)c(OC)c3)C2=O)ccc1O`, the inhibition is 2%. Turning to `COc1ccc(-n2c(-c3ccc(Br)cc3)c[n+]3c2CCc2ccccc2-3)cc1`, the inhibition was 31.4%. For `COc1cc(CC(=O)Nc2nc(-c3ccc(F)c(F)c3)cs2)cc(OC)c1OC` the value was 58.7% (active); for `C=CCc1ccccc1OCC(=O)O`, -5.4%. As to `O=[N+]([O-])c1cc(Cc2ccccc2)cc(C=Nc2ccc(N3CCOCC3)cc2)c1O`, the inhibition was 11.1%. Take `Cc1ccccc1NC(=O)N1CCCC(c2nc(-c3ccc(C(C)C)cc3)no2)C1` (stereo unspecified): the inhibition was 72.9% (active). Regarding `Cc1nc(SCc2ccc(C(=O)O)cc2)nc2c1CCCC2`, the inhibition is 54.6% (active). Take `COc1cc(C(=O)OCC(=O)N2CCCCC2C)ccc1OCc1c(C)noc1C` (stereo unspecified): the inhibition was -27.2%. `O=C(O)c1c2c(nc3ccccc13)/C(=C/c1ccc(O)cc1)CC2`: the inhibition is 72.4% (active). In the case of `CCN1C(=C2C(=O)c3ccccc3C2=O)C=Cc2ccccc21`, the inhibition is 2.2%. With `COc1ccc(S(=O)(=O)N(C)c2ccc(C(=O)N3CCN(c4ccccc4)CC3)cc2)cc1OC`, the inhibition is 7.6%. Regarding `CC(=O)c1c(C)oc2ccc(OCc3ccccc3)cc12`, the inhibition was -10.9%.

As for `Cc1ccccc1C(=O)Nc1ccc(N2CCN(C(=O)c3ccco3)CC2)cc1`, the inhibition was 3.9%. In the case of `COCc1cc(C)nc(SCC(=O)Nc2cc(C(F)(F)F)ccc2N2CCOCC2)c1C#N`, the inhibition is 58.6% (active).

As for `O=C(CCl)Nc1cccc(Oc2cnccn2)c1`, the inhibition is -47.8%. For the compound `COc1ccc(Nc2nc3ccccc3nc2NS(=O)(=O)c2cccs2)cc1`, the inhibition was 37.8%.

For `Cc1ccc(NC(=O)c2ccc3c(c2)OCCO3)cc1S(=O)(=O)Nc1cccc(Cl)c1`, the inhibition was 10.3%. For `CCCC(=O)NC(c1ccc(C)cc1)c1ccc2cccnc2c1O` (stereo unspecified), the inhibition is 13%.

For `CCOc1ccc(-n2c(N)c(-c3nc4ccccc4[nH]3)sc2=S)cc1`, the inhibition is 9.9%. Turning to `CCN(CC(=O)Nc1ccc(N2CCOCC2)cc1)C(=O)c1ccc(C#N)cc1`, the inhibition was 0.4%. As to `COc1ccc(N2CCN(C(=O)Cn3c(=O)[nH]c4ccsc4c3=O)CC2)cc1`, the inhibition was 0.6%. `Cc1ccc(S(=O)(=O)NCC(=O)OCC(=O)c2ccc(Br)s2)cc1`: the inhibition is -2.2%. On to `Cc1ccc(N=C2C(=O)Nc3ccccc32)cc1`, for which the inhibition was 4%. Take `COc1ccccc1CCNC(=O)Nc1cccc([N+](=O)[O-])c1`: the inhibition was 13.6%. The same measure for `COCc1ccc(CN2CCC(C(=O)Nc3cccc(-c4cscn4)c3)CC2)o1`: 7.2%; for `CCc1c(C)nc2c(Br)cccc2c1SCCC#N`: 10.1%. With `Cc1ccc2nc(NC(=O)CCCc3nc4ccccc4s3)sc2c1`, the inhibition is -14.6%. Take `C=CCn1c(SCC(=O)Nc2ccc(-c3nc4ccc(C)cc4s3)cc2)nnc1-c1ccccc1`: the inhibition was -69.8%. The same measure for `Cc1cc(C)c(C#N)c(SCc2nnc(-c3ccccc3[N+](=O)[O-])o2)n1`: -197%; for `Cc1cccc(NS(=O)(=O)c2ccc(NC(=O)N3CCCCC3)cc2)c1`: 33.7%.

Take `O=C(NCc1ccccc1Cl)C1CCCN(c2ncnc3c2nc2n3CCCCC2)C1` (stereo unspecified): the inhibition is 18.9%. On to `O=C(N/N=C/c1cccc2ccccc12)c1cc(C2CC2)[nH]n1`, for which the inhibition was 10.5%. Consider `COc1ccccc1CC(=O)Nc1ccc(NC(=O)c2cccs2)cc1`, for which the inhibition was -13%. As for `CCOc1ccc(S(=O)(=O)Nc2ccc(C(=O)NCC(c3ccccc3)N(C)C)cc2)cc1` (stereo unspecified), the inhibition was 7.3%.

On to `OC1(c2cccnc2)CCN(Cc2nnnn2C2CCCCC2)CC1`, for which the inhibition was 19.2%. On to `O=S(=O)(c1ccc(NCc2ccc(F)cc2)nc1)N1CCCC1`, for which the inhibition was 12.4%. As to `COc1ccccc1/C=C/C(=O)c1ccccc1`, the inhibition was -52.6%. On to `O=C(/C=C/c1cn(-c2ccccc2)nc1-c1cccnc1)N1CCCCC1`, for which the inhibition is 10%. `Cc1nc(NCCc2ccc(S(N)(=O)=O)cc2)c2c(C)c(C)sc2n1`: the inhibition is 45.1%. Take `N#Cc1ccccc1NC(=O)C1SC(=Nc2ccccc2)C(C(=O)Nc2ccc(Cl)cc2)=C1N` (stereo unspecified): the inhibition was 50.7% (active). Take `COCCCN=C1NN=C(c2cc(C)n(Cc3ccco3)c2C)CS1`: the inhibition is -60.2%. Take `COc1ccccc1NC(=O)c1sc2nc(N3CCOCC3)c3c(c2c1N)CCCC3`: the inhibition is 50% (active). As for `Clc1ccc(-n2ncc3c(N4CCCC4)ncnc32)cc1`, the inhibition was 17.1%. In the case of `CS(=O)(=O)c1cc([N+](=O)[O-])c(Sc2nc3ccccc3[nH]2)c([N+](=O)[O-])c1`, the inhibition is 4.3%. For `Oc1ccc2ccccc2c1/C=N/Nc1nnc(-c2ncc[nH]2)c2ccccc12` the value was 66.3% (active); for `CCCN(CCC)S(=O)(=O)c1ccc(C(=O)NNc2nc(-c3ccccc3)c3cc(Br)ccc3n2)cc1`, -5%.

Take `COc1ccc(C2NC(=S)NC(C)=C2C(=O)c2ccccc2)cc1OC` (stereo unspecified): the inhibition was 3.4%. The same measure for `COc1cccc(C(=O)NNC(=O)C(=O)Nc2ccc(C)c(Cl)c2)c1`: 78.2% (active); for `Cc1cccnc1NC(=O)c1cccc(S(=O)(=O)N2CCCc3ccccc32)c1`: 0.8%; for `COc1ccc(-c2cc(=O)oc3c(C)c(OCC(=O)NCC4CCC(C(=O)O)CC4)ccc23)cc1` (stereo unspecified): 23.3%. Consider `C=C(C)COc1ccc2c(C)c(CC(=O)N3C[C@H]4C[C@@H](C3)c3cccc(=O)n3C4)c(=O)oc2c1`, for which the inhibition is 5%. Take `CCCN(CCC)c1ncnc2c1cnn2-c1ccc(OC)cc1`: the inhibition is -123%. For `COC(=O)Cc1[nH]n(-c2nc3ccccc3s2)c(=O)c1C(C)=Nc1ccc(Cl)cc1` the value was 6.3%; for `CCOC(=O)Cc1ccc(NC(=O)c2ccc(C(C)(C)C)cc2)cc1`, 61.9% (active). The same measure for `Cc1nn(C(=O)CCCn2cc([N+](=O)[O-])cn2)c(C)c1Cl`: 16.7%; for `COc1ccc(/C=C2\CCC/C(=C\c3ccc(OC)c(OC)c3OC)C2=O)c(OC)c1OC`: -10.3%; for `O=C(O)c1cccc(-c2ccc(/C=C3/SC(=Nc4ccccc4)N(Cc4cccnc4)C3=O)o2)c1`: 53.1% (active).

With `CN(C(=O)COc1ccccc1C(=O)NCCc1ccccc1)c1ccccc1`, the inhibition was -25.8%. The same measure for `Cc1cc(/C=C2\SC(=S)NC2=O)c(C)n1-c1cccc(O)c1`: -226%; for `COc1ccc(S(=O)(=O)NCc2cccnc2)cc1OC`: 6.9%; for `CC(C)(C)c1ccc(-n2ncc3c2CCCC3NC(=O)CCN2CCCC2=O)cc1` (stereo unspecified): 57.1% (active).

For the compound `CCCCCCCC(=O)NC(Nc1ccc(S(N)(=O)=O)cc1)C(Cl)(Cl)Cl` (stereo unspecified), the inhibition is 22.9%. For `Cn1c(=O)c2c(nc(Oc3ccccc3)n2C)n(C)c1=O`, the inhibition is 4.8% and 12.7%. Take `COc1ccc(S(=O)(=O)Nc2cc(OC)c(NC(=O)c3ccco3)cc2OC)cc1`: the inhibition was 19.5%.

Regarding `COc1ccccc1CNC(=O)c1cn(C)c2ccc(S(=O)(=O)N3CCCCC3)cc2c1=O`, the inhibition is -7.1%. Take `C#CC(=O)N(c1cc(OC)ccc1OC)C(C(=O)NC1CCCC1)c1cccs1` (stereo unspecified): the inhibition is 17%. The same measure for `COc1ccc(CNC2CCSc3ccccc32)cc1OC` (stereo unspecified): 23.3%; for `Cc1csc(Nc2ccccc2C(F)(F)F)n1`: -3.5%; for `Cc1sc2ncnc(NC3CCN(Cc4ccccc4)CC3)c2c1C`: 36.9%. As to `Cc1ccc2c(COC(=O)c3c(C)noc3C)cc(=O)oc2c1`, the inhibition was 0.4%. On to `COc1ccccc1COc1ccc2c(C)c(CC(=O)O)c(=O)oc2c1C`, for which the inhibition is 10.3%. On to `O=C(NCCc1ccc(C(F)(F)F)cc1)C1CCC(=O)N(CCc2cccc(F)c2)C1` (stereo unspecified), for which the inhibition was -4.6%. For the compound `O=C(O)c1cccc(Cn2c(Cl)c(/C=N/Nc3ccccc3)sc2=O)c1`, the inhibition is 14.5%. On to `COc1ccc(Cc2nc3ccc(C(=O)NCCn4cccn4)cc3o2)cc1`, for which the inhibition is -0.5%. In the case of `COC(=O)c1ccc2nc(NC(=O)CSCC(=O)OCC(=O)c3ccccc3)sc2c1`, the inhibition was -10.5%. As for `O=[N+]([O-])c1ccc(CSc2nnc(Cc3ccccc3)o2)cc1`, the inhibition was 1.1%. Regarding `O=C(NCCN1CCOCC1)c1ccccc1N1C(=O)[C@@H]2Cc3c([nH]c4ccccc34)C(c3ccccc3)N2C1=O` (stereo partly specified), the inhibition was 5.2%. The same measure for `C[C@]12CCC3C(CC[C@H]4CC(O)CC[C@]34C)C1CC/C2=N/NC(=O)c1ccncc1` (stereo partly specified): -5.7%; for `Cc1onc(-c2ccccc2)c1C(=O)N1CCOC12CCN(c1cccc(F)n1)CC2`: 14.4%. As for `O=C(COC(=O)/C(=C/c1cccs1)c1cccs1)NC(c1ccccc1)c1ccccc1`, the inhibition was -12.9%. Turning to `O=S(=O)(c1ccccc1)N1CCC(O)(CSc2ccccc2)CC1`, the inhibition is 28.2%. For `COC(=O)c1ccc2nc(NC(=O)C(C)(C)C)sc2c1`, the inhibition was -3.1%. For the compound `COc1ccc2c(c1)cc(C(=O)N[C@H](C(=O)N1CCC(C(=O)O)CC1)C(C)C)n2C`, the inhibition was -3.6%. With `CCN(CC)C(=O)c1ccc2c(=O)n(Cc3ccc4c(c3)OCO4)c(=S)[nH]c2c1`, the inhibition was 10.2%. Regarding `CCN1CCN(CCC(=O)Nc2ccc(F)c(F)c2)CC1`, the inhibition was 1.5%. Turning to `Nc1c(NCc2ccccc2F)c(=O)[nH]c(=O)n1Cc1ccccc1`, the inhibition is -4.5%. The same measure for `Cc1oc2ccc(OCc3cccc(Cl)c3)cc2c1C(=O)O`: 9.4%; for `COc1ccc(NC(=O)c2ccc3c(c2)C(=O)N(Cc2cccnc2)C3=O)c(OC)c1`: -3.5%. On to `O=C(c1ccc(Cl)c([N+](=O)[O-])c1)N1CCN(c2ccccn2)CC1`, for which the inhibition is 6.3%. For `Cc1ccn2c(NC(=O)c3cccs3)c(-c3ccccc3)nc2c1` the value was 17.5%.
